Tested on: human monocyte-derived macrophages (polarized)
Assay: cell shape (eccentricity) Z-score vs DMSO control; higher = more elongated, M2-like morphology
Details: 5 µM; 24 h; macrophage state: M1-polarized (IFNg + TNFa), cytokines present during treatment
Method: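 Primary-screen hits were rescreened on polarized hMDMs with the differentiating cytokines (IL-4 + IL-13 or IFNg + TNFa) kept in the medium during treatment with compound at 5 uM for 24 h. The eccentricity Z-score vs DMSO wells is averaged over experiments.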

Row | SMILES | cell shape (Z-score)
1 | CCCCCCCCCc1ccc(OCCOCCOCCOCCOCCOCCOCCOCCOCCO)cc1 | 5.89
2 | Oc1cccc(O)c1 | -3.74
3 | CNC(=O)c1cc(Oc2ccc(NC(=O)Nc3ccc(Cl)c(C(F)(F)F)c3)cc2)ccn1 | 14
4 | COc1ccc(N(C(=O)c2ccccc2)S(=O)(=O)c2cc(OC)ccc2OC)cc1 | -2.07
5 | Clc1ccc(C(Cn2ccnc2)OCc2ccsc2Cl)c(Cl)c1 (stereo not given) | -4.98
6 | C=C(c1ccc(C(=O)O)cc1)c1cc2c(cc1C)C(C)(C)CCC2(C)C | 8.49
7 | c1ccc(-c2nnc(N3CCOCC3)nc2-c2ccccc2)cc1 | -1.34
8 | CNC(=O)c1cc(Oc2ccc(NC(=O)Nc3ccc(Cl)c(C(F)(F)F)c3)c(F)c2)ccn1 | 12.1
9 | C[C@@H]1O[C@@H](Oc2cc(O)c3c(=O)c(O[C@@H]4O[C@@H](C)[C@H](O[C@@H]5O[C@@H](C)[C@H](O)[C@@H](O)[C@H]5O)[C@@H](O)[C@H]4O)c(-c4ccc(O)cc4)oc3c2)[C@H](O)[C@H](O)[C@H]1O | 5.9
10 | COc1nccnc1NS(=O)(=O)c1ccc(NC(=O)/C=C/c2ccc([N+](=O)[O-])s2)cc1 | -4.64
11 | Cc1cc(N2CCOCC2)cc2[nH]c(-c3c(NC[C@@H](O)c4cccc(Cl)c4)cc[nH]c3=O)nc12 | 2.38
12 | CC(C)c1ccccc1Cc1cc(C(=O)Nc2ccc(S(=O)(=O)c3ccccc3C(C)(C)C)cc2)c(O)c(O)c1O | -2.24
13 | CN(C)C(=O)n1nnnc1Cc1ccc(-c2ccccc2)cc1 | 10.3
14 | CC(C)(C)c1cc(C(=O)/C=C/c2ccc(C(=O)O)cc2)cc(C(C)(C)C)c1 | -7.58
15 | C=CC(=O)N1CCC[C@@H](n2nc(-c3ccc(Oc4ccccc4)cc3)c3c(N)ncnc32)C1 | 6.69
16 | CC[C@]12CCCN3CCc4c(n(c5ccccc45)[C@@](O)(C(=O)OC)C1)[C@@H]32 | -5.43
17 | Cc1onc(-c2ccccc2Cl)c1C(=O)N[C@@H]1C(=O)N2[C@@H]1SC(C)(C)[C@@H]2C(=O)O | -5.49
18 | CC1(C)CCC(C)(C)c2cc(C(=O)Nc3ccc(C(=O)O)cc3)ccc21 | -9.74
19 | C=C1C(=O)O[C@H]2C3=C(C)C[C@H](OC(C)=O)C[C@]3(C)CC[C@@H]12 | -1.91
20 | O=S(=O)(c1cccc2cnccc12)N1CCCNCC1 | -0.217
21 | Cn1c([N+](=O)[O-])cnc1COC(N)=O | -4.21

Same assay, conditions: 5 µM; 24 h; macrophage state: M2-polarized (IL-4 + IL-13), cytokines present during treatment

Row | SMILES | cell shape (Z-score)
22 | COC(=O)C[C@@H]1C(C(=O)O)=CO[C@@H](O[C@@H]2O[C@H](CO)[C@@H](O)[C@H](O)[C@H]2O)/C1=C\COC(=O)/C=C/c1ccccc1 | -7.78
23 | CC(CCCCC(=O)Nc1ccc(C(F)(F)F)cc1)NCCc1cnc[nH]1 (stereo not given) | -6.34
24 | O=C(O)CN1C(=O)c2cccc3cccc(c23)C1=O | 9.63
25 | O=C1c2c(O)ccc(O)c2C(=O)c2c(NCCNCCO)ccc(NCCNCCO)c21 | -1.14
26 | CC(=O)Cc1cc(=O)c2c(C)cc(O)c(C3OC(CO)C(O)C(O)C3O)c2o1 (stereo not given) | -1.16
27 | Cc1oc(=O)oc1CN1CCN(c2cc3c(cc2F)c(=O)c(C(=O)O)c2n3C(C)S2)CC1 (stereo not given) | -6.14
28 | CN1[C@@H](CC(=O)c2ccccc2)CCC[C@H]1C[C@H](O)c1ccccc1 | 4.11
29 | O=C(Nc1ccc([N+](=O)[O-])cc1Cl)c1cc(Cl)ccc1O [Niclosamide.2mM] | -6.52
30 | CCCC[C@@H](O)c1cc(OC)cc(=O)o1 | -3.33
31 | O=C(O)CC[C@H]1CC[C@@](c2cc(F)ccc2F)(S(=O)(=O)c2ccc(Cl)cc2)CC1 | 4.15
32 | CC(=O)N[C@@H](C(=O)O[C@H]1CCC(C)(C)[C@@H]2CCC3=C(COC3=O)[C@@]12C)C(C)C | -0.761
33 | O=C(CCCc1ccc(-c2ccccc2F)cc1)Nc1ccc(O)cc1 | -9.79
34 | NC(N)=Nc1nc(CSCC/C(N)=N/S(N)(=O)=O)cs1 | 0.285
35 | OCc1ccc(-c2ccc(-c3ccc(CO)s3)o2)s1 | -20.9
36 | OCCN(CCO)c1nc(N2CCCCC2)c2nc(N(CCO)CCO)nc(N3CCCCC3)c2n1 | 0.465
37 | CN(C)c1ccc(C(=C2C=CC(=[N+](C)C)C=C2)c2ccc(N(C)C)cc2)cc1 | -9.83
38 | O=C(Nc1ccc([N+](=O)[O-])cc1Cl)c1cc(Cl)ccc1O | -8.05
39 | CC1Nc2ccc(Cl)cc2S(=O)(=O)N1 (stereo not given) | -1.89
40 | Cc1cc(NS(=O)(=O)c2ccc(N)cc2)no1 | -9.54
